Screen size: about 220,000 compounds; about 830 (0.38%) were called active.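 The calls were made as follows: active = compound inhibiting the enzyme by more than half at any dose during confirmatory dose-response retesting; inconclusive = strong single-dose inhibitors picked by rank but not retested; inactive = the rest.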 Only a sample is shown. Potency and affinity values are given separately.
Molecular target: Leucine aminopeptidase (Plasmodium falciparum (isolate 3D7)) (UniProt Q8IL11)
Assay: P. falciparum M17LAP inhibitors, primary screen, biochemical, fluorogenic H-Leu-NHMec substrate, 1536-well (AID 1619);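 also: plate controls were full reaction with DMSO carrier for no effect and no enzyme background for full effect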
Conditions: recombinant M17LAP, H-Leu-NHMec fluorogenic kinetic assay; at 30 µM; stronger effect = higher value

Leucine aminopeptidase (Plasmodium falciparum (isolate 3D7)), sequence (Q8IL11 whole entry, looked up): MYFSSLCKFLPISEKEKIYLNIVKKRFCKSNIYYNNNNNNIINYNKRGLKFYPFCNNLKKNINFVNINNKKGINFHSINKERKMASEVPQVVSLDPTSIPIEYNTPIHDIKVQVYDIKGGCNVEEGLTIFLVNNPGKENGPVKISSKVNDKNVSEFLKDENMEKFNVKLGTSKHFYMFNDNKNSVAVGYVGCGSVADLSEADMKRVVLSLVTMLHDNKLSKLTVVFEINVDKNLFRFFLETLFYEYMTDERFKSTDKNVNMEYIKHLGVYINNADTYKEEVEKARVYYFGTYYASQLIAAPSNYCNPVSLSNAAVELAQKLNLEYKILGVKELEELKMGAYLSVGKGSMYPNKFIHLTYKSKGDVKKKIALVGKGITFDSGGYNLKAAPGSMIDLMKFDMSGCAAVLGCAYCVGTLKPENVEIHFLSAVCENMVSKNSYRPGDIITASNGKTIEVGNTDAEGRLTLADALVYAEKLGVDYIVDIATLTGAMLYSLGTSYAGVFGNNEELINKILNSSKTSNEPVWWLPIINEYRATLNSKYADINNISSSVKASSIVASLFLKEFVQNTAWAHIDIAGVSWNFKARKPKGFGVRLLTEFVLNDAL

inhibition, inactive:
CC(=O)C1=C(O)C(=O)N(Cc2ccco2)C1c1ccccc1 (stereo not given) 6.17%
CC(=O)C1=C(O)C(=O)N(Cc2ccco2)C1c1ccc(F)cc1 (stereo not given) 11%
Cc1ccc(S(=O)(=O)N2CCCC2C(=O)N2CCCCCC2)cc1 (stereo not given) -4.09%
COc1ccc2c(C(F)(F)F)cc(=O)oc2c1C -5.82%
CC(Sc1nc(-c2ccccc2)cs1)C(=O)Nc1ccc(Cl)cn1 (stereo not given) 13.8%
CC(Sc1nc(-c2ccc(F)cc2)cs1)C(=O)Nc1ccc(Cl)cn1 (stereo not given) 15.1%
Cn1c(=O)c(C(=O)Nc2ccccc2S(N)(=O)=O)c(O)c2ccccc21 -0.17%
COC(=O)C(C)(C)ONC(=O)Nc1ccccc1Cl -4.74%
CCN(CC)C(=O)c1ccc(N)cc1 7.5%
COc1ccc(Oc2ccc(/C=C/C(=O)c3ccc(O)cc3)cc2[N+](=O)[O-])cc1 12.4%
CC(C)(C)C1(C)OC(C(N)=O)C(C(N)=O)O1 (stereo not given) 8.29%
Cc1cc(=O)oc2c1c(C(F)(F)F)nn2-c1ccccc1 2.02%
CCOC(=O)C1CSC(CC(=O)Nc2ccc(OC(F)(F)F)cc2)C(=O)N1 (stereo not given) 14%
CCOC(=O)C1CSC(CC(=O)Nc2ccc(Cl)cc2)C(=O)N1 (stereo not given) 13.4%
CC(OC(=O)c1cn(-c2ccccc2)nc1-c1cccnc1)C(N)=O (stereo not given) 1.32%
O=C(COC(=O)c1ccc(S(=O)(=O)NCc2ccco2)cc1)Nc1ncc(Cl)cc1Cl -2.24%
N/C(Cc1ccc(Cl)cc1Cl)=N\OC(=O)c1ccccc1 0.73%
CCOc1ccc(OCc2cccc(C(=O)N(CC)CC)c2)cc1 -4.73%
COc1ccc(OCc2cccc(C(=O)O)c2)cc1 53.7%
O=C(Nc1ccc(C(=O)O)cc1)/C(=C\c1ccco1)NC(=O)c1ccccc1 45.7%
CN(C(=O)CSCC(=O)O)C1CCCCC1 -10.4%
CCOC(=O)/C(N=Nc1ccc(Cl)cc1)=C(/O)c1ccc([N+](=O)[O-])cc1 3.08%
Nc1[nH]ncc1-c1ccc(F)cc1 55.5%
Nc1[nH]ncc1-c1ccccc1 -3.57%
COC(=O)c1cc(C(=O)OC)n(Cc2ccc(Br)cc2)n1 -9.56%
CC(=O)c1c(C)[n+]([O-])c2ccc3c(non3O)c12 10.2%
CC[n+]1ccccc1/C=C/c1ccc(N(C)C)cc1 56.5%
CC[n+]1ccc(/C=C/c2ccc(N(C)C)cc2)c2ccccc21 50.7%
C[n+]1c(/C=C/c2ccc3c(c2)OCO3)ccc2ccccc21 0.47%
CN(C)c1ccc(/C=C/c2ccc3c4ccccc4ccc3[n+]2-c2ccccc2)cc1 13.1%
